PubChem BioAssay (NCATS)
Values joined by “and” are separate entries in the source; they are usually repeats but may differ in a detail not shown here. Identical values can stand only once. Records with an inconclusive call do not appear. Active and inactive are the calls of the source. Unless noted, calls come from the whole dose curve; as a rule, active = well fitted curve in the direction sought with a large enough effect; inconclusive = small, poorly fitted or top-dose-only effect, or another doubt; inactive = no such curve, though single readings can be large; an effect the other way counts as inactive or inconclusive.

How the values were obtained:
[1] = target: Thyroid hormone receptor beta (Homo sapiens) (UniProt P10828); assay: qHTS assay for small molecule antagonists of thyroid hormone receptor beta signaling (AID 588547; active = well fitted inhibition curve with a large enough effect in the signal ratio, with a control signal flat, not every such curve was filed as active; the % refers to the signal ratio;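 note: cells stimulated with 0.4 nM T3 agonist during compound exposure; % is set by controls: 0 for no effect and ±100 for the full control effect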); settings: TR-UAS-bla HEK293, beta-lactamase ratio, antagonist mode, 18 h
Thyroid hormone receptor beta (Homo sapiens), sequence (P10828 whole entry, looked up): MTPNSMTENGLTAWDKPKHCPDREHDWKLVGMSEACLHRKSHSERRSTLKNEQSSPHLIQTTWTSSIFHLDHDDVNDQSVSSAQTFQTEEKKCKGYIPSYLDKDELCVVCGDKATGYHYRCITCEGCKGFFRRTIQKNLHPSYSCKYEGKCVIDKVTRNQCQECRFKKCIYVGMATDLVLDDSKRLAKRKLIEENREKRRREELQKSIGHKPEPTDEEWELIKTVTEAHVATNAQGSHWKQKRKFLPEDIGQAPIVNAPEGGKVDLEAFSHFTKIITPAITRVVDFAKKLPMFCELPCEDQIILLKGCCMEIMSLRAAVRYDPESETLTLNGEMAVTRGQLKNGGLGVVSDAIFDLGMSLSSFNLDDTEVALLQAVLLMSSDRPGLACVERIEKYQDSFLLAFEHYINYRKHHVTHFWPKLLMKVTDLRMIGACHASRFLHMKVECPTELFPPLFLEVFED
Outline: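 TR-UAS-bla GripTite HEK293 cells in 2% charcoal/dextran FBS medium were preincubated 4 h at 37 C, given compound (0.59 nM to 92 uM) plus 0.4 nM T3 (final) for 18 h, then CCF4 for 2 h at RT; Hill fit gave IC50.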

[2] = target: Voltage-gated inwardly rectifying potassium channel KCNH2 (Homo sapiens) (UniProt Q12809); assay: qHTS Assay for Small Molecule Inhibitors of the Human hERG Channel Activity (AID 588834); settings: U2OS BacMam hERG, FluxOR thallium flux fluorescence; series mostly up to 46.1 µM;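 note: top concentration of the series differs between compounds; % is set by controls: 0 for no effect and ±100 for the full control effect; lower thallium flux fluorescence means stronger hERG block; nearly all actives have a fitted effect of over 50% in size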
Voltage-gated inwardly rectifying potassium channel KCNH2 (Homo sapiens), sequence (Q12809 whole entry, looked up): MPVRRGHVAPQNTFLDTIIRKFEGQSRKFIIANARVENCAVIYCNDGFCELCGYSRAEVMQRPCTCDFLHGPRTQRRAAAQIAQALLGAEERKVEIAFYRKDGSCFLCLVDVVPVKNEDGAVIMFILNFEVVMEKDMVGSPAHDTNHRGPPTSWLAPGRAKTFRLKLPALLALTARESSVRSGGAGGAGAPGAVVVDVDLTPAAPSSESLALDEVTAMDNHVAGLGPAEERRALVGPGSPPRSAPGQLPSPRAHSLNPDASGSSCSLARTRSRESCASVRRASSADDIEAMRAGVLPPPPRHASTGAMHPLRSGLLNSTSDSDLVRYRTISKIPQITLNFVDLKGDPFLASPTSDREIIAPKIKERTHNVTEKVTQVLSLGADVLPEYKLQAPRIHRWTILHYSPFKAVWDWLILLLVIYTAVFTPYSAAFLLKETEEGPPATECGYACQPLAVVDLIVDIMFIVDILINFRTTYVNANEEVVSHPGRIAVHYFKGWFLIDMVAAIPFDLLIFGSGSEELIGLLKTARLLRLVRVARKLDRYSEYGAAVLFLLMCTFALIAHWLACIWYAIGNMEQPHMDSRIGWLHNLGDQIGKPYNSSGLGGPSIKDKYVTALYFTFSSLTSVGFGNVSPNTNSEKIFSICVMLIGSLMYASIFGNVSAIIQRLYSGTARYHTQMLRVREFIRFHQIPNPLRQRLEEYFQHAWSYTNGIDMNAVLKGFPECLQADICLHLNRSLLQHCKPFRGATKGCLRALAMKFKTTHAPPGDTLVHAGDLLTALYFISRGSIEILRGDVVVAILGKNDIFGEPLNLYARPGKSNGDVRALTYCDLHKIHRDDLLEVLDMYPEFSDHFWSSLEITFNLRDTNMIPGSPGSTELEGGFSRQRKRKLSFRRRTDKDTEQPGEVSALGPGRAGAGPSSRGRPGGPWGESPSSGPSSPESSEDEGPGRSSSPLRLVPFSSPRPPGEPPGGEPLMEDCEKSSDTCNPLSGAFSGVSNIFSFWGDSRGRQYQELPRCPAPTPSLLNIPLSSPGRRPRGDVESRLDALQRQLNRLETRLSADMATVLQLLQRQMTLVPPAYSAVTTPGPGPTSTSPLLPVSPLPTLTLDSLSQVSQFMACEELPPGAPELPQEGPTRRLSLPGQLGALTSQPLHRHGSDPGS
Outline: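 Thallium-flux (FluxOR) read-out on FDSS: fluorescence read 10 s before and 2 min after stimulation buffer. hERG-BacMam-transduced U2OS cells, compound exposure about 10 min. AC50 by standard Hill equation.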

[3] = target: Luciferin 4-monooxygenase (Photinus pyralis) (UniProt P08659); assay: Biochemical firefly luciferase enzyme assay for NPC (AID 624030);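 note: purified P. pyralis luciferase at 10 nM with luciferin and ATP substrate; 0% = DMSO and -100% = full luciferase inhibition by PTC124 control; nearly all actives have a fitted effect of over 70% in size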; settings: purified P. pyralis luciferase, luminescence, 5 min; series mostly up to 58.6 µM
Luciferin 4-monooxygenase (Photinus pyralis), sequence (P08659 whole entry, looked up): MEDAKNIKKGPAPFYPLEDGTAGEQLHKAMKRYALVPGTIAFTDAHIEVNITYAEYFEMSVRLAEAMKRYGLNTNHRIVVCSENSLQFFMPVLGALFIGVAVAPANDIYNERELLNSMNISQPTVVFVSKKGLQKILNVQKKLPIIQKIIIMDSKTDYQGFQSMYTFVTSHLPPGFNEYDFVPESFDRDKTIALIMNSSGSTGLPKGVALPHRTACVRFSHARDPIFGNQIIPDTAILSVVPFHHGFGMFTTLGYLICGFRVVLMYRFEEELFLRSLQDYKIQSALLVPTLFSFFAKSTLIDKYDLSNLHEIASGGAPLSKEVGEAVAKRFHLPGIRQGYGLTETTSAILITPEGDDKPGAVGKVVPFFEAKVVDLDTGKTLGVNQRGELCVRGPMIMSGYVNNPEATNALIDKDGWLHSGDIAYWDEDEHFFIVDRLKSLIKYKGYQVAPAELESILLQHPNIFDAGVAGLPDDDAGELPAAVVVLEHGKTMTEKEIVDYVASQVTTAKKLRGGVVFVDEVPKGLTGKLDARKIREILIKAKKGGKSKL
Outline: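 Counter-screen for direct inhibition of the luciferase enzyme by approved-drug library compounds, run at 10 nM enzyme in 50 mM Tris acetate (final). Luminescence was read within 5 min of enzyme-buffer addition and normalized to PTC124 versus DMSO (0%).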

[4] = S16 Schwann cell viability assay (CellTiter-Glo assay) (AID 624031); settings: S16 rat Schwann cells viability, 24 h; series mostly up to 57.5 µM;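 note: native untransfected S16 rat Schwann cells; cellular ATP luminescence as a viability measure; plate controls were DMSO-treated cells for no effect and cell-free wells for full effect; nearly all actives have a fitted effect of over 70% in size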
Outline: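 Rat S16 Schwann cells without reporter constructs received compound or DMSO for 24 h at 37 °C under 5% CO2. Cellular ATP was then quantified by CellTiter-Glo luminescence, with vehicle wells defined as 0% activity and cell-free wells as reference.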

[5] = S16 Schwann cell PMP22 intronic element firefly luciferase assay (AID 624032); settings: S16 rat Schwann cells, PMP22 element FLuc, 24 h; series mostly up to 57.5 µM;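 note: plate controls were DMSO for no effect and PTC124 positive control mean for full effect; nearly all actives have a fitted effect of over 30% in size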
Outline: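 Rat S16 Schwann cells stably carrying a PMP22 intronic element-driven Fluc reporter were seeded overnight, then exposed to compounds for 24 h at 37 °C. Luminescence was normalized to PTC124 (positive control) and DMSO (0% activity).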

[6] = qHTS assay for small molecule agonists of the antioxidant response element (ARE) signaling pathway (AID 651741; active = well fitted activation curve with a large enough effect in the signal ratio; the % refers to the signal ratio; note: % of control where 0% means no effect); settings: HepG2 ARE-bla reporter, beta-lactamase FRET ratio, 16 h; series mostly up to 96 µM
Outline: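 Reporter: beta-lactamase under ARE, stably in HepG2. Exposure: 16 h, 37 C, compounds delivered in DMSO by pin tool after 5 h cell preincubation. Readout: FRET substrate fluorescence after 2 h at RT.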

[7] = qHTS assay for small molecule activators of the p53 signaling pathway (AID 651743; active = well fitted activation curve with a large enough effect in the signal ratio, not every such curve was filed as active; the % refers to the signal ratio; note: % of control where 0% means no effect); settings: HCT-116 p53RE-bla, beta-lactamase FRET ratio, 16 h; activation: active compounds read high
Outline: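 Agonist-mode quantitative HTS in HCT-116 cells carrying a p53-response-element beta-lactamase reporter; 16 h compound treatment at 37 C, then FRET substrate loading for 2 h at room temperature and fluorescence read.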

[8] = qHTS assay for small molecule activators of the nuclear factor-kappa B (NF-kB) signaling pathway (AID 651749; active = well fitted activation curve with a large enough effect in the signal ratio; the % refers to the signal ratio; note: % of control where 0% means no effect); settings: NF-kB-bla ME-180 cells, beta-lactamase FRET ratio, 16 h; active compounds read high
Outline: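 Human ME-180 cervical cells with an NF-kB-bla construct; compounds added via 23 nL pin transfer, DMSO as vehicle; incubation 16 hr. Reporter activity measured by FRET disruption.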

[9] = target: Tumor necrosis factor (Homo sapiens) (UniProt P01375); assay: qHTS assay to identify small molecules that stimulate Tumor Necrosis Factor-alpha (TNF-alpha) secretion (AID 651757; active = well fitted curve in the direction sought with a large enough effect in the signal ratio; the % refers to the signal ratio; note: 0% is about no effect); settings: Human cells, HTRF 665/615 ratio; series mostly up to 92.2 µM
Tumor necrosis factor (Homo sapiens), sequence (P01375 whole entry, looked up): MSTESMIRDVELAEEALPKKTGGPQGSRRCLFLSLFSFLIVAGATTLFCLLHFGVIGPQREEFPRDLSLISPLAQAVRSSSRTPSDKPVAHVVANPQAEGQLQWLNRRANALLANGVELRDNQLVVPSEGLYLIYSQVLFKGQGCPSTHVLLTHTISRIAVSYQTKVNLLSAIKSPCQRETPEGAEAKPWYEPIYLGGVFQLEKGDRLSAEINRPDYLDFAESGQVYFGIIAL
Outline: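 Secreted TNF-alpha quantified by TR-FRET sandwich of two labeled anti-TNF-alpha antibodies, incubated 3 hr at room temperature. Preceded by 17 hr, 37 C compound treatment of THP-1 cells at 3000 cells/well.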

[10] = qHTS assay for environmental chemicals that activate the Aryl hydrocarbon Receptor (AhR) signaling pathway (AID 651777); settings: 1A2-DRE human hepatoma cells, luciferase, 24 h; activation: active compounds read high; note: % of control where 0% means no effect; nearly all actives have a fitted effect of over 15% in size
Outline: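 Measured luciferase activity, read 30 min after One-Glo addition at room temperature, from human hepatoma cells bearing a dioxin response element–CYP1A2 promoter reporter and exposed to compound for 24 hr at 37 C.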

[11] = target: Peroxisome proliferator-activated receptor alpha (Homo sapiens) (UniProt Q07869); assay: qHTS assay for small molecule agonists of the peroxisome proliferator-activated receptor alpha (PPARalpha) signaling pathway (AID 651778); settings: PathHunter PPARalpha complementation, chemiluminescence, 6 h; active compounds read high; note: % of control where 0% means no effect
Peroxisome proliferator-activated receptor alpha (Homo sapiens), sequence (Q07869 whole entry, looked up): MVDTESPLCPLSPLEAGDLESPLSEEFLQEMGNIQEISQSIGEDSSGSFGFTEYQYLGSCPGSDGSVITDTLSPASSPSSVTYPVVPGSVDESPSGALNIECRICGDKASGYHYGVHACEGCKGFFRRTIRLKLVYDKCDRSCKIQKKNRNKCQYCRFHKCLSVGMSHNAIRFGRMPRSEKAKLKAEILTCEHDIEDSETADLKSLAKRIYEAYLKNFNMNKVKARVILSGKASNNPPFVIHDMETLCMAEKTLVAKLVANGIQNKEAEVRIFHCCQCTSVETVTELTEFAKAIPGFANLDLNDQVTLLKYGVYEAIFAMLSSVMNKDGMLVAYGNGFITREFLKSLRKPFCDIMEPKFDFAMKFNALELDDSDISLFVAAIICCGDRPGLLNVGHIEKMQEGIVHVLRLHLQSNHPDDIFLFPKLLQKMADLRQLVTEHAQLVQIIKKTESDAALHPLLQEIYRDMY
Outline: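 Cells plated at 2,000/well and held overnight at 37 C, 5% CO2, then compound added by pin tool for 6 hr; after PathHunter detection reagent and 60 min at room temperature, chemiluminescence from enzyme complementation was read.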

[12] = qHTS assay for small molecule disruptors of the mitochondrial membrane potential - 1 hr assay (AID 651754; calls by dose curve; note: % is set by controls: 0 for no effect and ±100 for the full control effect; nearly all actives have a fitted effect of over 35% in size); settings: series mostly up to 92.2 µM
Outline: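 Mitochondrial potential in living HepG2 cells after 1 hr compound treatment at 37C was read with Mito-MPS dye added for a further 30 min. Red aggregate and green monomer fluorescence were measured; loss of potential leaves dye as cytoplasmic monomers.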

[13] = qHTS assay for small molecule disruptors of the mitochondrial membrane potential - 5 hr assay (AID 651755; calls by dose curve; note: % is set by controls: 0 for no effect and ±100 for the full control effect; nearly all actives have a fitted effect of over 40% in size); settings: JC-1-type ratio dye; series mostly up to 92.2 µM
Outline: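 Seed HepG2 overnight, add compound, incubate 5 hr at 37C and 5% CO2, stain 30 min with Mito-MPS, then measure monomer (490/535 nm) and aggregate (540/590 nm) fluorescence.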

[14] = qHTS assay to identify small molecules that stimulate interleukin-8 (IL-8) secretion (AID 651758; active = well fitted activation curve with a large enough effect in the signal ratio; the % refers to the signal ratio; note: 0% is about no effect); settings: HTRF ratio (665/615); series mostly up to 92.2 µM
Outline: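 Quantitative HTS in THP-1 monocytic cells at 2000 cells per well, with 16 hrs compound incubation at 37 C. IL-8 in the medium was then quantified by HTRF immunoassay, read after 1-3 hrs at room temperature.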

[15] = S16 Schwann cell PMP22 intronic element beta-lactamase assay (AID 624044; calls by dose curve;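 note: 0% = DMSO and -100% = potassium clavulanate positive control; nearly all actives have a fitted effect of over 15% in size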); settings: S16 rat Schwann cells, PMP22 element beta-lactamase FRET, 24 h; ratio activity, negative = inhibition: at 38.3 µM (top of the series) unless noted
Outline: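 Beta-lactamase reporter under a PMP22 intronic regulatory element in stable S16 rat Schwann cells; 24 h compound exposure. 460 nm blue signal normalized between DMSO (0%) and potassium clavulanate, with 535 nm FRET tracking viability; curves classed by r2 and response.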

COC(=O)c1ccccc1O
inactive: activity change % (negative = inhibition) [1] -3.85% | Potency [2] | Potency [3] | Potency [4] | Potency [5] | Potency [6] | activation [7] 0.469% and 1.6% | activation [8] -1.33% and 1.01% | Potency [9] | activation [10] 0.888% and 1.53% | max response [11] -2.75% and -2.44%

Cc1ccc(S(=O)(=O)O)cc1C
inactive: activity change % (negative = inhibition) [1] -0.818% | Potency [2] | Potency [3] | Potency [4] | Potency [5] | activation [7] -1.09% | Potency [12] | Potency [13] | Potency [9] | Potency [14] | activation [10] -1.47% | max response [11] -6.39%

[O-][N+](=Nc1ccccc1)c1ccccc1
inactive: activity change % (negative = inhibition) [1] 7.57% | Potency [4] | ratio activity, negative = inhibition [15] 3.38% | activation [7] 1.25% | activation [8] 0.0708% | Potency [12] | Potency [13] | Potency [9] | max response [11] 10.8%

CC1C(=O)CC2C3(C)CCC2(C(C)C(=O)O)C(=O)C13 (stereo not drawn)
inactive: Potency [5]

CCOC(=S)SSC(=S)OCC
inactive: Potency [5]

O=C(O)/C=C/C(=O)Nc1ccc(S(=O)(=O)Nc2nccs2)cc1
inactive: Potency [2] | Potency [3] | Potency [4] | Potency [5]

Cc1ccc(C(C)(C)c2ccc(C)cc2)cc1
inactive: Potency [2] | Potency [3] | Potency [4] | Potency [5]

CCCc1ccc(C(=O)O)cc1
inactive: Potency [2] | Potency [3] | Potency [4] | Potency [5]

C[Se]CC[C@H](N)C(=O)O
inactive: Potency [2] | Potency [3] | Potency [4] | Potency [5]

CC(C)=CCC/C(C)=C/CC/C(C)=C/CC/C=C(\C)CC/C=C(\C)CCC=C(C)C
inactive: Potency [2] | Potency [3] | Potency [4] | Potency [5]

COC(=O)[C@@H](N)CS
inactive: Potency [2] | Potency [3] | Potency [4] | Potency [5]

CC(C)Cc1ccc([C@@H](C)C(=O)NS(C)(=O)=O)cc1
inactive: Potency [2] | Potency [3] | Potency [4] | Potency [5]

CC(=O)Nc1c(I)c(C(=O)O)c(I)c(N(C)C(C)=O)c1I
inactive: Potency [2] | Potency [3] | Potency [4] | Potency [5]

O=C(O)[C@H]1CN(C/C=C/P(=O)(O)O)CCN1
inactive: Potency [2] | Potency [3] | Potency [4] | Potency [5]

CO/N=C(\C(=O)N[C@@H]1C(=O)N2C(C(=O)[O-])=C(C[n+]3cccc4c3CCC4)CS[C@H]12)c1csc(N)n1
inactive: Potency [2] | Potency [3] | Potency [4] | Potency [5]

CC1CC(O)CC(C)(C)C1 (stereo not drawn)
inactive: Potency [2] | Potency [3] | Potency [4] | Potency [5]
